# According to PubChem BioAssay AID1347426 (Functional Genomics Laboratory (NCATS/FGL), 2020):
# Screen size: about 31,000 sequences; about 1,400 (4.5%) were called active.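 The calls were made as follows: active = median seed-adjusted z-score above 1 or below -1; inactive = the rest.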 Only a selection was taken, and actives are over-represented in it overall.
# Assay: Novel Modifiers of Survival Motor Neuron (SMN) Protein: Gene Identification via Genome-wide siRNA Screen;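 also: luminescence tracks full-length SMN protein made from the SMN2 reporter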
# Conditions: HEK293T SMN2-luciferase reporter, siRNA knockdown, 72 h; actives lie on both sides
# In short: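 Genome-wide siRNA screen (10418 genes, 3 siRNAs each, 1 pmol per well) by reverse transfection in HEK293T cells stably carrying an SMN2-luciferase reporter; luminescence after 72 hours, normalized to negative-control siRNA, log10-transformed, MAD-scored.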
row,Sequence,median seed-adjusted z-score
1,GGAAAUUAGCUGCAGCUGATT against PPP1R2,0.208 (inactive)
2,CAAGAAAACCAGAAUGGAATT against SERPING1,-0.244 (inactive)
3,GCAUAUACCAUCGCUGUAATT against SUPT16H,1.2 (active)
4,GCAUUGACUGGUCCUAUGATT against CPA2,0.0374 (inactive)
5,GGAUGAUGUGAACUACAAATT against PTDSS1,-0.76 (inactive)
6,GUCAUCAACGGAAACAUAATT against EIF3G,-0.198 (inactive)
7,AGAUCAAGGUGUACGAGAUTT against KIF26A,-0.428 (inactive)
8,CAAGGAGAGGCAUAACGUATT against DNASE1L3,0.0678 (inactive)
9,GACUAAAUCAGUUACCGAATT against MED17,-2.06 (active)
10,GAGCAGAAAUUAUUCGUUATT against PGDS,0.02 (inactive)
11,CGAGCAUUCUCUCUUGAAATT against MED24,-2.3 (active)
12,GGGCGAUUCCUGUCUAAGATT against PUM1,0.109 (inactive)
13,GGACCAUAACUCUUACGUATT against RBM26,-0.967 (inactive)
14,GGUGUUUGAUAUACAGAGGTT against RABL2A,0.794 (inactive)
15,CAUCAUCAGUUUUUCGAUUTT against AHCTF1,-0.501 (inactive)
16,GGAGCUUUGUCAAGAAGAUTT against FKBPL,-1.11 (active)
17,AGGUCAGGGUUACAGCUUUTT against MPP2,0.0496 (inactive)
18,ACGUGGAGCUCUUAGACAATT against AP1S1,-1.04 (active)
19,GCGAAAUUUUGGAUAUCAATT against KIF23,-0.449 (inactive)
20,GAUCAAUUACGAAAUCUCATT against MED30,-2.06 (active)
21,GGUAAGGCCUUAUAAUGUATT against KHK,0 (inactive)
22,CCGUUAGACCAGAACGGAATT against MGA,0.0136 (inactive)

row,Sequence,median seed-adjusted z-score
1,CAUUCACGGAGAUAAGAAATT against ALDH1L1,0.0289 (inactive)
2,CACUUUUUAUAUUUACGUATT against TSPAN4,0.417 (inactive)
3,GAUUGAUGGGUGUAAGAAATT against SMS,0.186 (inactive)
4,GAGCAGUACUGGGAAGAGATT against CARD14,-0.104 (inactive)
5,UCAUCAAUGCUACUGGUUATT against TM7SF2,-0.674 (inactive)
6,CCAACAGGAGAGUACGUGATT against STRADA,0.415 (inactive)
7,CGCUGAAACCCGAUUCCUATT against ANPEP,0.252 (inactive)
8,CCUUUGCCCUGUUCAAGGATT against CYP17A1,-1.39 (active)
9,CUAUGAUUAUAGCCGGGUATT against PTPN22,-0.0843 (inactive)
10,GAGGGACCAUAGUAGAUCATT against CPSF6,-2.38 (active)
11,AGAUCGACUUGAUCGUGCATT against CDK10,0.327 (inactive)
12,GAGUGAAGUAUAAUCCAUATT against TPH1,-0.055 (inactive)
13,GGCUCAUUGAGACGACUGATT against RCADH5,-0.158 (inactive)
14,AGACCUCGAUUUCACAGUATT against PRMT8,0 (inactive)
15,UACAUAUGCUGGACAGAAATT against SSU72,-1.64 (active)
16,CUAAAGGUCUUGUUACAUUTT against ASNS,-1.1 (active)
17,GAAUAUAUCUAAAUCGCAUTT against RORA,-0.144 (inactive)
18,CCAGGCAAAUAGUGAAGAATT against VAX1,0.937 (inactive)
19,CUGUGGGAGUUAUUGUCAATT against CDH13,0 (inactive)
20,CGACUACCCAUACUCUCCATT against CDC34,0 (inactive)
21,GCUGUAGCCUUGAUGCCUATT against INMT,0.863 (inactive)
22,CCAGCCCACUCAUCUCAUUTT against SNX30,-0.157 (inactive)

row,Sequence,median seed-adjusted z-score
1,GCGACUACCUGUUUCAACATT against PELO,0.394 (inactive)
2,GCAUUACCGCGAUGAAUUATT against DNAI1,-0.783 (inactive)
3,GGUUGGUGUUCGAUGAGUATT against ANXA6,-1.01 (active)
4,AGUGGAUUGUAGACAUGGATT against UBE2W,-0.655 (inactive)
5,CGCUAUGAUCUGUACCACATT against TMEM147,0.233 (inactive)
6,GGGUCAUCUAUAUCCGCAATT against GPR132,0 (inactive)
7,CAACCACCAUCUGACCUUUTT against MMP15,-0.0489 (inactive)
8,GCAAUUACAGGCUAGUGAATT against AKAP9,-1.22 (active)
9,GAUUGAGAAUUCUAUUGUATT against UTP6,-0.253 (inactive)
10,GACUCCUACAUGUCCAUUATT against DNM3,0 (inactive)
11,GGCAUUCGCUUGAACAGCATT against DRG1,0.336 (inactive)
12,CGUUUAACGUGGUGCUGUUTT against GPR32,-1.2 (active)
13,GCACAAGGAGUGACCUUCUTT against GCHFR,-0.559 (inactive)
14,CCAACGAACAUGUACAACATT against CACNA2D3,0.198 (inactive)
15,GGACUUUGCUGCCUAAAUUTT against PIP5K1A,0.0924 (inactive)
16,AGACAAUCGUCAUGCAAUUTT against CDC37,0 (inactive)
17,GAUUGAAACUGACAAGACATT against DLST,1.16 (active)
18,GCCUUCAAUUUUCAUACAATT against ZNF19,0 (inactive)
19,GGAUGUAUGACAUCUGUAATT against STC1,-1.36 (active)
20,CACCAUUGCAAACCAAAUATT against KCNQ5,0.0191 (inactive)
21,UGAUGACACCAACCACGAATT against CNP,-0.116 (inactive)
22,UGAUGGAAGUUGUCACUUATT against BLK,-0.274 (inactive)

row,Sequence,median seed-adjusted z-score
1,CUGUCCGUAUGAUUACAAATT against ZFAND5,0.0289 (inactive)
2,GAUGAGUAUGCAAAAUUUATT against ATR,-0.217 (inactive)
3,GCCUAUGACCUUCUACUUUTT against SLC31A1,0 (inactive)
4,CGCUUUUCGUUGUAAAUAUTT against NKX2-2,-0.0805 (inactive)
5,CCAUGUGAUUAUGUACUCATT against ELOVL4,0.166 (inactive)
6,GGCGACUGUUUAUACAUGATT against ALDH7A1,-0.406 (inactive)
7,AGCGCGUCAUGAUGACCUATT against PER1,0.176 (inactive)
8,GCAAGCAGGUUAUCAACGATT against FLII,-0.353 (inactive)
9,GCUUAUAUGUUACCAUGGATT against COG4,-0.508 (inactive)
10,GGAACAUCUUUGUACCUAUTT against NARG1,-1.02 (active)
11,CAAAAGACCUGUAAUAAGATT against MAGT1,-0.0855 (inactive)
12,GCCUGGUACUACUAGCUUUTT against TRPC5,-1.14 (active)
13,CAACGACAGCAGUCCCAUUTT against EGR1,0.0836 (inactive)
14,GGAAGAUGUUGACAUAUUUTT against ACAT2,1.25 (active)
15,GGAGUUAUAUUUAGUGAUATT against ABCA10,-0.104 (inactive)
16,GCUGGAAAAGGUUAACGAATT against PKNOX1,0.68 (inactive)
17,CGAUAAAGACGGAUUCUAATT against MATK,-0.754 (inactive)
18,GAACUUUAUUGCAAAGUUUTT against CSRP3,0.15 (inactive)
19,GCUUUUCUCUUACAAUUCATT against ZNF557,-0.197 (inactive)
20,CCAGCACGUUGGAAGACCATT against ZNF808,0.138 (inactive)
21,GAAUUAGAGUUGAGGGUAATT against MYBPC1,0.295 (inactive)
22,GCCUACUGGUCAUUGAUCATT against GNMT,0.0261 (inactive)

row,Sequence,median seed-adjusted z-score
1,GGCCUAGUGUAAUCUCCCATT against ZNF774,-0.0834 (inactive)
2,CACGGGAUAUGGAACGAAATT against CXCR7,-0.511 (inactive)
3,GGACUUGCUGGAAAGCACATT against NCALD,0 (inactive)
4,CUCUGGAUUUUGAUAGUUUTT against PPARGC1A,-0.0953 (inactive)
5,CCAAUGCUGUGACUUUCGATT against KIFC3,0.54 (inactive)
6,GGAGCUACUUAAUCGGGAUTT against ANGEL1,-0.332 (inactive)
7,ACAGAACUCGGGACCUUUUTT against H6PD,0.069 (inactive)
8,AGACUUUGUUGUUACACUUTT against SYPL1,-0.457 (inactive)
9,GGCCUUCGUGUACAUCAAUTT against SUV39H1,-0.0775 (inactive)
10,GGCUUAUACAAUGUCAACATT against HOXA7,-0.129 (inactive)
11,GGUGCAAUCAGAUAACAUATT against PPAPDC1A,0.634 (inactive)
12,CGCACGGACUGUACCAUUUTT against ETV2,0 (inactive)
13,GGAGGACAAUCAGCAAGGATT against SPOCK2,0.967 (inactive)
14,CGUCGCGCCCUGUACAUAATT against GPR35,-1.46 (active)
15,GCCUGCAAGUGUCCCAAAATT against NTN1,-0.0419 (inactive)
16,GUAUAGAUCUCUAUUUCUATT against COPZ1,-1.02 (active)
17,GGAUUAUUUCUGGUUCCUATT against ATP8A2,0 (inactive)
18,CAUUAUCGAUACUAUGUAATT against PSMD6,-1.03 (active)
19,CAUCAAUGGUCAUAAUGCATT against HNRNPA2B1,1.33 (active)
20,AACCCUUUGUGGAACACCATT against PSMB4,-0.16 (inactive)
